About 79,000 compounds went through this panel and 15% of them were active in at least one assay; those are over-represented in the sample as a whole. A number with no mark means an inactive call. Calls of active or inactive are those of the source. No stated cut-off is given here; in the data, active means growth inhibition above about 70%; inactive means the rest.

This assay in a line: NCI Yeast Anticancer Drug Screen. Data for the wt2 strain (AID 169).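 Further: 0% = growth of vehicle-treated yeast cultures.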 The following applies: S. cerevisiae wt2 strain growth inhibition; at 3.7 µM; hits give high values. Summed up:
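Steps: yeast strain treated with compound; growth recorded; inhibition calculated relative to cultures given vehicle alone.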
With `CCCc1cc(C(=O)OCC)cc(CCC)c1O`, the growth inhibition was 4%.
For `CC(C)[N+]([O-])(CCCNc1c2ccccc2nc2cccc([N+](=O)[O-])c12)C(C)C`, the growth inhibition was 5%.
As to `COc1cc2c3c(cccc3c1)C(=O)N(CCN(C)C)C2=O`, the growth inhibition is 1%.
Consider `NC(=O)NN=C(CS)CS`, for which the growth inhibition was 8%.
Turning to `Cc1ccc(NC(=O)/C(Cl)=C(\Cl)C(=O)O)cc1C`, the growth inhibition was 2%.
The value for `CCN(CC)CC[n+]1ccc2c(C)c3[nH]c4ccc(O)cc4c3c(C)c2c1` was 0%.
The value for `CC(CC(C)(C)[N+](C)(C)C)[N+](C)(C)C` (centres undefined) was -1%.
The value for `COc1ccc(OC)c2cc3ccccc3cc12` was -28%; that for `Nc1ncncc1C(C1=C(O)COC1=O)C1=C(O)COC1=O` was 1%; that for `CSC1=NNC(SC)=NN1` was 1%.
For `Cc1c(Cl)ccc2c1S(=O)(=O)c1cccc(Cl)c1-2`, the growth inhibition is -9%.
As for `[O-][n+]1c2ccc(O)cc2nc2ccc(Cl)cc21`, the growth inhibition was 11%.
For `COc1ccc2ccc3ccccc3c2c1C=O`, the growth inhibition is 4%.
`Nc1ccc2c(c1)C(=O)c1cccc(N)c1C2=O`: the growth inhibition is 11%.
`O=C(c1ccc(Cl)cc1Cl)C(Cl)Cl`: the growth inhibition is -7%.
In the case of `COc1cc(C(=O)/C=C/c2ccccc2O)ccc1O`, the growth inhibition was 50%.
The value for `O=Cc1cccc2ccc3ccccc3c12` was -2%; that for `O=C(Nc1ccc(Cl)cc1)OCC#CCCl` was 98% (active); that for `Cn1ccnc1Oc1ccc(Cl)cc1` was 7%.
The value for `c1ccc2c(c1)C(=NCCCN1CCCCCC1)c1cccn1-2` was -4%; that for `C/C(=N\O)C1CC2C=C(C#N)C1N(Cc1ccccc1)C2` (centres undefined) was -2%.
`O=[N+]([O-])C(=C(Sc1ccccc1)Sc1ccccc1)C(Cl)=C(Cl)Cl`: the growth inhibition was 15%.
Consider `CCCCCCCCCC/C=C\C(=O)O`, for which the growth inhibition is -15%.
The value for `COc1ccc(N=C2C(=O)Nc3ccc(Br)cc32)cc1` was 1%.
With `COc1ccccc1C(=O)OCC1CCCN2CCCCC12` (centres undefined), the growth inhibition is -5%.
With `CC(C)(Br)C(=O)/C=C/c1ccc(Cl)c(Cl)c1`, the growth inhibition was -10%.
As for `Nc1ccccc1CC(O)C(=O)O` (centres undefined), the growth inhibition is 6%.
Consider `CC(=O)N/N=C/C(C)(C)C(C)(C)/C=N/NC(C)=O`, for which the growth inhibition is -2%.
`CN(C)c1nc2sc3c(c2c(=O)o1)CCCC3`: the growth inhibition was 0%.
The value for `CC(C)OC(=O)Oc1ccccc1OC(=O)OC(C)C` was -2%; that for `Cc1ccc(N)c(S)c1` was -25%.
With `O=C(O)c1ccccc1NC(=S)c1ccccc1`, the growth inhibition was 5%.
As for `COC(=O)c1ccc(NCC2=CC(=O)C=CC2=O)cc1O`, the growth inhibition is 56%.
The value for `NC(N)=N/N=C\c1c2ccccc2cc2ccccc12` was -64%; that for `COC(=O)CSSCc1ccc([N+](=O)[O-])cc1` was -3%.
As for `CCS(=O)(=O)c1ccc(/C=C/C=N/NC(=S)NCC(C)C)cc1`, the growth inhibition is -5%.
Regarding `N#CC(C(=O)Nc1ccccc1)C1=C(Cl)C(=O)c2ccccc2C1=O` (centres undefined), the growth inhibition was 26%.
The value for `C[C@H](CCC(=O)NN)[C@H]1CC[C@H]2[C@@H]3CC[C@@H]4C[C@H](O)CC[C@]4(C)[C@H]3CC[C@]12C` was -2%; that for `CC[n+]1ccc2c(C)c3[nH]c4ccc(O)cc4c3c(C)c2c1` was -6%.

Source of the values: PubChem BioAssay (NCI).
